In all, about 35,000 sequences were measured (“fluorescence intensity (a.u.)”: median about 10,000, highest 2% from about 52,000 on). Many of the other results were omitted from the sample, so the highest values are more common in it than they were.

The target in the assay is T1, OsWOX13 (Oryza sativa, UniProt Q5QMM3 1-267).
T1 sequence: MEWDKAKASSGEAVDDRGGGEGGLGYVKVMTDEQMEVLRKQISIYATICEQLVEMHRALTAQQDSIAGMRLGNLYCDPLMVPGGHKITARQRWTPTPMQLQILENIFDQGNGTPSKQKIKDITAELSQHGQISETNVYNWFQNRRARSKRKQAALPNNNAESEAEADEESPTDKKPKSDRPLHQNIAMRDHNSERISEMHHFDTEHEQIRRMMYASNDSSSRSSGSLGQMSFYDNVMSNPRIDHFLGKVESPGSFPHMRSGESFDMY
Nature of the assay: protein-binding microarray (RPBM); PBS, 2% BSA, 51.3 ng/ul salmon testes DNA, 50 uM zinc acetate, 200 nM TF, 25 C, 1 h; high values mean tight binding. The following applies: protein: recombinant; tags: N-terminal polyhistidine and DsRed monomer fusion (pET32a); label: CyDye5-dUTP incorporated in the synthesized complementary strand; 3' TTTTT single-stranded linker to array surface; dsDNA, one strand shown. In a few lines:
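For the binding signal, per-feature fluorescence intensity was read in arbitrary units on an Axon 4000B scanner. Before scanning, a 2% BSA-blocked custom Agilent array made double-stranded with Cy5-dUTP was washed after 1 h at 25 °C with 200 nM protein and 50 µM zinc acetate. The proteins were Ni–NTA-purified transcription factors with N-terminal polyhistidine and DsRed fusions, expressed in E. coli BL21-CodonPlus.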
As for “GAACAGGTAATTTAAAATTGATGGAGTTCATAGGATGTCACGGAGTCACCTAGTGCAG”, the binding signal is 24200 fluorescence intensity (a.u.).
To “CGTGAGTGAAATTTTAATTACGTGTACATATAGGGGAGTACGGAGTCACCTAGTGCAG” belongs 20500 fluorescence intensity (a.u.).
As for “TGTGAGTGATCAAATAATTGATCATAATTTTCTATCGATTCGGAGTCACCTAGTGCAG”, the binding signal was 37500 fluorescence intensity (a.u.).
For “ATCCTTATTTGATTCCTGATCAAATTAATACTGCTGCTTTCGGAGTCACCTAGTGCAG”, the binding signal was 3200 fluorescence intensity (a.u.).
As for “GGTGATTAGACCGGTGATCTATACCGGTCAGACCGATAGCCGGAGTCACCTAGTGCAG”, the binding signal is 47800 fluorescence intensity (a.u.).
To “CTAGATGATTGGCTATCATCACCTGTTCACAATCTTATGTCGGAGTCACCTAGTGCAG” belongs 61900 fluorescence intensity (a.u.); to “GACATATTGTCACCGGTTTTGATTAGTTGTGGATATCTGGCGGAGTCACCTAGTGCAG”, 6960 fluorescence intensity (a.u.).
To “ATGTGTATGATGTGTTTGTTTATGTGTGGACTTTATAATACGGAGTCACCTAGTGCAG” belongs 3210 fluorescence intensity (a.u.); to “AATTAGTAAATACTTAATTAATCATGAGAAAATGTATTGCCGGAGTCACCTAGTGCAG”, 3350 fluorescence intensity (a.u.); to “TTTGATTGTTTCCATTTGCAATTTCTAAATACGAACCTGCCGGAGTCACCTAGTGCAG”, 57500 fluorescence intensity (a.u.).
To “AGAAATTGATTATGGATGAGTGCCCTTCTGCCTATTATGTCGGAGTCACCTAGTGCAG” belongs 55900 fluorescence intensity (a.u.); to “TCTAAATTGTATTTCTATATGGACTCTAGTCTCCTCTTCACGGAGTCACCTAGTGCAG”, 14000 fluorescence intensity (a.u.); to “TGTTAACTAATTAAATACCCATTATCAAACATTTAATTGACGGAGTCACCTAGTGCAG”, 22900 fluorescence intensity (a.u.).
On to “TCTAATTAGTAAACTGTAGTAGTGAGCAAATTGTACTAGACGGAGTCACCTAGTGCAG”, for which the binding signal was 20900 fluorescence intensity (a.u.).
For “TTTGGATTGGGTTTGGTGGTTGGGTGGGAGGGAGGGAGCTCGGAGTCACCTAGTGCAG”, the binding signal is 18700 fluorescence intensity (a.u.).
To “TATAGATTAGAGAATTAGTGGAGAACAAAATATAATAAAGCGGAGTCACCTAGTGCAG” belongs 5050 fluorescence intensity (a.u.).
In the case of “GCAATCTTTCATTATCATAATTGGTCGTAGCTTTAATTACCGGAGTCACCTAGTGCAG”, the binding signal is 8430 fluorescence intensity (a.u.).
As for “TTTTAAATTTCATTATATAATGATTAATTTGGGAATGAGGCGGAGTCACCTAGTGCAG”, the binding signal is 30800 fluorescence intensity (a.u.).
For “TGGCAATGATTTATACTTCAATCATAATTGTTTGCTTAGGCGGAGTCACCTAGTGCAG” the value was 24000 fluorescence intensity (a.u.); for “AGCAAATTTAAATTTGATAGTATAGAATTGGTTCTGAGGTCGGAGTCACCTAGTGCAG”, 52400 fluorescence intensity (a.u.).
For “TAGTAATTGATTGCTGCCAAGATTACATTACTGCCCAATACGGAGTCACCTAGTGCAG” the value was 65500 fluorescence intensity (a.u.); for “TGATGATTGGTTTCTTGGCCAATGGTTTGGTTGTTGTTTTCGGAGTCACCTAGTGCAG”, 23100 fluorescence intensity (a.u.); for “GCTGGTTTGATTAGATCTTCATCCCACGTGGCATTGACGTCGGAGTCACCTAGTGCAG”, 17200 fluorescence intensity (a.u.).
For “ATCTAAGCTCATCTCAACCAATCACAACCATCGTTGATTTCGGAGTCACCTAGTGCAG” the value was 3410 fluorescence intensity (a.u.).
Regarding “TTCACTAATCAATCAACTTAATTTGCTCTGTCAATGTGCACGGAGTCACCTAGTGCAG”, the binding signal was 61700 fluorescence intensity (a.u.).
To “TCAATCAATTAATTAATTAATCGAATTGTGTTATATCTCTCGGAGTCACCTAGTGCAG” belongs 51000 fluorescence intensity (a.u.).
With “TGATTAAATTGCTTTAACTTTTATTTAATTTGTAGAAAATCGGAGTCACCTAGTGCAG”, the binding signal was 22500 fluorescence intensity (a.u.).
To “TGGAACATTGTTGATTGGCGAGCTGGCACGCATGCTAGGTCGGAGTCACCTAGTGCAG” belongs 18600 fluorescence intensity (a.u.); to “GTAATTAATTACTTGATTAACAATTAAATAATAATAGTTACGGAGTCACCTAGTGCAG”, 33200 fluorescence intensity (a.u.).
Consider “TCTGATTGGTACATGCTCACCTGGTTGGCTGGTTCTTCAGCGGAGTCACCTAGTGCAG”, for which the binding signal is 53800 fluorescence intensity (a.u.).
“CTAAAATTACATATGTAATTTAGGCACTTACATATGTAATCGGAGTCACCTAGTGCAG”: the binding signal was 19500 fluorescence intensity (a.u.).
To “ATTTGTATAATTGGAACCATGCCATTCCAACACAACAAAACGGAGTCACCTAGTGCAG” belongs 6320 fluorescence intensity (a.u.); to “TGTTGTTAGATGATAAAACATGATTAATATTTTATGCGTGCGGAGTCACCTAGTGCAG”, 3610 fluorescence intensity (a.u.).
For “TGTGACATTTCCAATCACTAATTGATCAATTGCACAACAACGGAGTCACCTAGTGCAG” the value was 38100 fluorescence intensity (a.u.); for “CCATATAATTATGCTTGTTATTATGTGACAAAGAGCGGGTCGGAGTCACCTAGTGCAG”, 25400 fluorescence intensity (a.u.); for “GACTAATTAATAATTAGTTAATTGACTAATCAGGATAATTCGGAGTCACCTAGTGCAG”, 46800 fluorescence intensity (a.u.).
Take “TTAATTGATTGAATCACATCCTTCCGGATTGTTTTGATCCCGGAGTCACCTAGTGCAG”: the binding signal is 40800 fluorescence intensity (a.u.).
For “AGAAATATTCAATCAAGCTACTGCGCACATATATCTTTATCGGAGTCACCTAGTGCAG” the value was 9630 fluorescence intensity (a.u.).
As for “GTTTTCCTAATTAATTGCTAGCTCGATTTGCTCGGTGATCCGGAGTCACCTAGTGCAG”, the binding signal was 29900 fluorescence intensity (a.u.).
To “ATTCTGATTGGCAAGTTGGTTATTCCTTTTCTGATTGGTTCGGAGTCACCTAGTGCAG” belongs 60700 fluorescence intensity (a.u.).
Take “AATTAATAAAATAAATCTATTACAGTTAACTAAAGGTATTCGGAGTCACCTAGTGCAG”: the binding signal is 5780 fluorescence intensity (a.u.).
For “CTTTGATTACATCAAGCCACTGAATTATCAGTTATAATCTCGGAGTCACCTAGTGCAG” the value was 23100 fluorescence intensity (a.u.).
With “AAGTTTGATTGAAATTGGAACGATGTGACGGAAAAGTTGACGGAGTCACCTAGTGCAG”, the binding signal is 35100 fluorescence intensity (a.u.).
To “GGGGCAAATTGGTCTTGTCATGAAAGCTAAAAGCCAAAGGCGGAGTCACCTAGTGCAG” belongs 4730 fluorescence intensity (a.u.); to “ATAATATATGATTAATTAAGTTTTAATTATTACAAACTTGCGGAGTCACCTAGTGCAG”, 37000 fluorescence intensity (a.u.).

For the origin of these results see PMC7819943, “Rice protein-binding microarrays: a tool to detect cis-acting elements near promoter regions in rice”.
